The results in this text go back to PubChem BioAssay.

This experiment can be described thus: EMT-state selective cytotoxicity in co-culture – imaging, PC-3E GFP, TEM4-18 mCherry, primary screen (AID 1345086).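 On all read-outs here: cells exposed to compound for 72 h before imaging.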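 On red/green cell ratio (normalised): normalised mesenchymal count divided by normalised epithelial count so high means epithelial killing.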 The settings on record: PC-3E GFP / TEM4-18 mCherry co-culture, imaging cell counts, at 1 µM; for red/green cell ratio (normalised): actives lie on both sides, counts scaled to control wells, 1 = unselective.
The mark [1] stands for this setting: measured here: epithelial PC-3E GFP cell survival.
[2] abbreviates: measured here: mesenchymal TEM4-18 mCherry cell survival.

Calls of active or inactive are those of the source.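 How the source made its calls: active means compounds killing one labelled cell type while sparing the other, by normalised counts and ratio limits, not self-fluorescent; inactive means the rest.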

Take `CN(C(=O)OCc1ccccc1)C1C(O[C@@H]2OC(COS(=O)(=O)O)C(NC(=O)OCc3ccccc3)[C@H](OS(=O)(=O)O)[C@H]2OS(=O)(=O)O)OC2C[C@@H](NC(=O)OCc3ccccc3)[C@@H](OC3C(NC(=O)OCc4ccccc4)C[C@@H](NC(=O)OCc4ccccc4)[C@H](OS(=O)(=O)O)[C@H]3OS(=O)(=O)O)OC2C1OS(=O)(=O)O` (some centres undefined): the red/green cell ratio (normalised) is 0.95 (inactive). The normalised cell number under setting [1] turned out to be 1.05. Under setting [2], this compound came in with a normalised cell number of 1.
For `COc1ccc(-c2coc3cc(OC)ccc3c2=O)cc1`, the red/green cell ratio (normalised) was 0.82 (inactive). The same compound registered a normalised cell number under setting [1] of 1.34. The compound further had a normalised cell number under setting [2] of 1.09.
`C/C(=C\CO)CC[C@H](C)CCC[C@H](C)CCCC(C)C`: the red/green cell ratio (normalised) is 1.12 (inactive). In addition, the normalised cell number under setting [1] was 0.97. The compound further returned a normalised cell number under setting [2] of 1.09.
The matching figures for `N=c1ccn2c(n1)O[C@@H]1[C@@H](O)[C@H](CO)O[C@@H]12`: 0.99 (inactive), 0.27 and 0.27.
The matching figures for `CC(C)[C@@H]1CC[C@@H](C)C[C@H]1OC(=O)c1ccccc1`: 1.07 (inactive), 0.9 and 0.97.
The corresponding values for `O=C(O)CNC(=O)c1ccc([C@H](O)c2ccccc2)cn1` are 0.86 (inactive), 1.15 and 0.99.
`COC(=O)c1ccc(C(CC(C)C)NC(C)=O)o1` (centres undefined): the red/green cell ratio (normalised) was 1 (inactive). This compound also showed a normalised cell number under setting [1] of 1.11. This compound also showed a normalised cell number under setting [2] of 1.12.
The corresponding values for `NC(=O)NCCCC(N)C(=O)O` (centres undefined) are 1.05 (inactive), 1.03 and 1.08.
